Among the data in PubChem BioAssay (NCI) are growth values, retold here.

What all share (test): NCI-60 one-dose screen, 48 h (100 = growth as untreated, 0 = no growth, -100 = all killed)
Holding throughout (details): 10 µM unless noted

For assay [1], the system named is NCI-H522 lung.
Assay [2] deals with DU-145 prostate.
Assay [3] deals with K-562 leukemia.
Assay [4] relates to MALME-3M melanoma.
The test system of assay [5] is MDA-MB-231 breast.
Assay [6] has as its system SF-268 CNS.
The subject of assay [7] is UACC-257 melanoma.
Assay [8] relates to M14 melanoma.
In assay [9] the test system is HCT-15 colon.
The subject of assay [10] is HOP-62 NSCLC.
The subject of assay [11] is NCI-H460 lung.
In assay [12] the test system is HOP-92 NSCLC.
Assay [13] relates to A549/ATCC NSCLC.
For assay [14], the system named is 786-0 renal.
Assay [15] has as its system COLO 205 colon.
Assay [16] deals with RXF 393 renal.
Assay [17] relates to SF-295 CNS.
Assay [18] relates to SF-539 CNS.
Assay [19] concerns NCI-H322M lung.

This is part of a sample that, as a whole, favours compounds with a hit. Of some 83,000 tested, about 20% had one in any assay.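 Step 1: grow cells in 96-well plates. Step 2: add test compound at a single concentration. Step 3: incubate 48 h. Step 4: record percent growth.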 Unmarked numbers belong to inactive results. The source made the active and inactive calls. How the source made its calls: active means growth percent below 10; inactive means the rest.

`CC(C)Sc1nc(Nc2ccc(S(N)(=O)=O)cc2)c(C#N)c(-c2ccc(F)cc2)n1`: the growth in assay [1] is 73.5%; in [2] it was 25.1%; in [3], 36.3%; in assay [4], 14.8%; in [5] it was 38.6%; in assay [6], 39.1%. In addition, the figures for the growth in [7], in [8] and in assay [9] were 93.3%, 17.9% and 43.5%, respectively.
For the molecule `CCN(CC)c1ccc(C=O)c(OCc2cn(CC(=O)Nc3ccc(Cl)cc3)nn2)c1`, the growth in assay [10] is 89.9%; in [11], 52%; in assay [12], 81.4%; in [1] it was 80.9%; in assay [13], 87.9%; in assay [14], 72.9%. The growth in assay [15] was 111%; in assay [2], 81%; in assay [3], 51.7%; in assay [4], 91.5%; in [5], 80.4%; in [16], 34.1%. Besides, the growth is 84.6% in [6]; 65.8% in assay [17]; 75% in assay [18]; 108% in assay [7]; 87.7% in assay [8]; 61.4% in [9].
For the molecule `CS(=O)(=O)c1ccc(-n2cc(/C=C/C(=O)c3ccc(NC(=O)CO[N+](=O)[O-])cc3)c(-c3ccc(Cl)cc3)n2)cc1`, the growth in [19] is 97.1%; in [10], 103%; in [11], 106%; in assay [12], 90.2%; in assay [13] it was 91.8%; in [14], 67.6%. For the same molecule, the growth in assay [15] was 111%; in assay [2], 101%; in assay [3], 119%; in assay [4], 100%; in assay [5], 79.5%; in assay [16], 86.8%. Moreover, the growth in assay [6] is 111%; in [17] it was 91.2%; in [18] it was 92.7%; in [7], 97.1%; in assay [8], 91.6%; in assay [9], 96.2%.
For the molecule `CN(C)CCCNc1c2ccccc2nc2c1oc1ccc(Cl)cc12`, the growth in assay [19] is 24.4%; in assay [10] it was 55.7%; in [11] it was 12.6%; in [12], 34.8%; in assay [1], 38%; in assay [13], 27.5%. For the same molecule, the growth in assay [14] was 18.6%; in [2] it was 20.8%; in assay [3], -1.57% (active); in [4], 30.7%; in assay [5], -31.7% (active); in [16] it was -65.8% (active). Further, the growth was 40.9% in assay [6]; 24.6% in assay [17]; 18.3% in assay [18]; 49.9% in [7]; 27% in assay [8]; -31.1% (active) in assay [9].
Regarding `Cc1cc(=O)oc2cc(OCCCOc3ccc(/C=C/C(=O)Nc4ccc(Cl)cc4)cc3)ccc12`, the growth is 83% in assay [19]; 90.2% in [10]; -6.83% (active) in assay [11]; 25.2% in assay [12]; 82.6% in assay [1]; 28.6% in assay [13]. In addition, the growth was 46.4% in assay [14]; 68.2% in assay [15]; 73.6% in assay [2]; 69.1% in assay [3]; 56.6% in [4]; 69.7% in [5]. In addition, the growth was 44.9% in assay [16]; 66.9% in assay [6]; 77.7% in assay [17]; 75.6% in assay [18]; 81.5% in [7]; 74.2% in [8]. In assay [9], the growth is 60.4%.
As to `CS(=O)(=O)Nc1ccc(-c2nn(-c3ccc(S(C)(=O)=O)cc3)cc2/C=C/C(=O)c2ccc(NC(=O)CO[N+](=O)[O-])cc2)cc1`, the growth in [19] is 102%; in assay [10] it was 100%; in [11], 110%; in assay [12] it was 103%; in [1], 99.1%; in assay [13] it was 101%. Moreover, the growth in [14] is 102%; in assay [15], 114%; in [2] it was 116%; in assay [3], 102%; in [4], 107%; in assay [5], 93.4%. Also, the growth was 95% in [16]; 108% in assay [6]; 97.2% in assay [17]; 101% in assay [18]; 103% in assay [7]; 111% in assay [8]. Besides, in assay [9], the growth is 99.6%.
Regarding `O=C1Nc2cc(Cl)ccc2/C1=C\c1ccc(OCc2ccc(Br)cc2F)cc1`, the growth in assay [10] was -21.1% (active); in assay [11], -82.4% (active); in assay [12], -58.5% (active); in assay [1], -28.2% (active); in [13] it was -28.9% (active); in assay [14] it was -92.5% (active). Moreover, the growth in assay [15] is 12.4%; in [2] it was -13.2% (active); in assay [3], 3.55% (active); in [4], -66.9% (active); in assay [5] it was -2.27% (active); in assay [16], -67.3% (active). Also, the growth in [6] is -11.9% (active); in assay [17], -83.2% (active); in [18], -87.9% (active); in assay [7] it was 8.13% (active); in assay [8] it was -43.9% (active); in assay [9] it was 6.12% (active).
With `CSCCC(C(=O)O)N1C(=O)/C(=C/c2ccc(O)c(O)c2)SC1=S` (configuration not stated), the growth is 91.8% in assay [19]; 100% in [10]; 109% in [11]; 108% in assay [12]; 102% in [1]; 108% in assay [13]. In addition, the growth is 94.4% in assay [14]; 108% in assay [2]; 109% in [3]; 101% in [4]; 97.1% in assay [5]; 125% in assay [16]. Besides, the growth in assay [6] is 97.6%; in assay [17], 96.5%; in [18], 95.7%; in assay [7], 104%; in [8], 101%; in assay [9] it was 100%.
